Assay results from ChEMBL document CHEMBL3988442, “University of Dundee, Small-Polar-MMV Screening Library” (2021).

Columns and labels:
[1] = target: T1, Aspartate--tRNA(Asp/Asn) ligase (Mycobacterium tuberculosis (strain ATCC 25618 / H37Rv)) (UniProt P9WFW3); experiment: Assay for Asp RNA synthetase-1 from Mycobacterium tuberculosis; type: functional; set-up: scale not given: direction of the effect not stated beside the values; settings: 30 µM; also: in the data most compounds retested in dose-response had high values
T1 sequence (whole entry): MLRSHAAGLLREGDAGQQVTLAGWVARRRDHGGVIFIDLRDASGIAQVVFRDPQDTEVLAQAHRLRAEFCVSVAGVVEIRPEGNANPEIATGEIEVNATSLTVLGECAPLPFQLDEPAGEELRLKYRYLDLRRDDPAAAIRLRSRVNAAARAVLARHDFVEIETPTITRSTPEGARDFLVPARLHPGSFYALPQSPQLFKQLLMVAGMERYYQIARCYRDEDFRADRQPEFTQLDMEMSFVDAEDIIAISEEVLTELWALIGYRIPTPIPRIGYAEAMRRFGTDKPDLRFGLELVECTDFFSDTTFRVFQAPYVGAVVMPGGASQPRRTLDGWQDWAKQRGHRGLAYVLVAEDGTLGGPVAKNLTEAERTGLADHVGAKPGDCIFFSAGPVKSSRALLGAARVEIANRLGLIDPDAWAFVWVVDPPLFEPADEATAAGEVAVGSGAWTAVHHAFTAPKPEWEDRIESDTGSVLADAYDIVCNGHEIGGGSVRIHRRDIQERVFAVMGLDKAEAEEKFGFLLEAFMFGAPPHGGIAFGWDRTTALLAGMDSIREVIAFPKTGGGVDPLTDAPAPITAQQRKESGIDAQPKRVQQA

[2] = target: Shiga toxin 2 (Escherichia coli O157:H7) (UniProt P09385+P09386); experiment: E. coli 0.157:H7 Shiga Toxin SOP - stx2 screening assay; type: functional; set-up: scale not given: direction of the effect not stated beside the values; settings: 30 µM

Row | SMILES | Percent Effect [1] [%] | Percent Effect [2] [%]
1 | CN(CCC#N)C(=O)CCOc1cccc(F)c1 | -3.59 | -25.6
2 | CC(C)OCCN1CCC(N2CCN(C)C2=O)CC1 | 0.182 | -16.8
3 | COc1ccc(C2=CCN(C(=O)CN(C)CC(N)=O)CC2)cc1 | -2.46 | -18.1
4 | COc1ccc2c(c1)C1(CCN(Cc3ccoc3)CC1)N(C)CC2 | 0.685 | -9.8
5 | COC[C@@]12CCO[C@@H]1CCN(C(=O)Cc1ccccc1F)C2 | -2.8 | -1.69
6 | Cc1cc(-c2cnc(N3CCNC(=O)C3)nc2-c2cccnc2C)on1 | -4.46 | -9.56
7 | Cc1noc(C)c1CNC(=O)N1CCN(Cc2cscn2)CC1 | 0.233 | 1.78
8 | CC1CN(C(=O)c2ccn(-c3cccc(Cl)c3)n2)CCO1 (stereo unspecified) | -3.19 | -15
9 | CN1[C@H](CN2CCCC2)C[C@@H]2CN(C(=O)c3cccn3C)CC[C@@H]21 | 2.46 | -2.89
10 | Cc1ccc(C(=O)N(C)Cc2cc(Br)cs2)c(=O)[nH]1 | 0.749 | -3.88
11 | CC(=O)c1ccc(C(=O)NCCCOC(C)c2ccccc2)s1 (stereo unspecified) | -4.7 | -71.8
12 | CC(=O)NCCC1CCCCN1S(=O)(=O)c1cccc(C#N)c1 (stereo unspecified) | -1.28 | -30
13 | O=C(Cc1csc(-c2nnc[nH]2)n1)N1CCCC1Cn1cccn1 (stereo unspecified) | -4.54 | 5.43
14 | Cc1cc(C)n(CC(C)CNC(=O)[C@@H](C)NC(=O)OC(C)(C)C)n1 (stereo partly specified) | -1.38 | 9.62
15 | COc1ccc(C(C(=O)O)N2CCCN(C3CCCCC3)CC2)cn1 (stereo unspecified) | 2.16 | 0.0125
16 | Cc1ccc(N2CCCC(NCC(=O)NC3CCOCC3)C2)nn1 (stereo unspecified) | 5.08 | -27.9
17 | CS(=O)(=O)c1ccccc1C(=O)NCCCN1CCc2ccccc2C1 | -6.45 | -24.7
18 | CC(C)c1nc(C2CCCN2Cc2ccno2)no1 (stereo unspecified) | 1.46 | 1.7
